For 40 molecules, outcome and activity change, negative = cytotoxicity results are on record in PubChem BioAssay (Tox21).

Results filed as inconclusive are left out. A number with no mark means an inactive call. Calls of active or inactive are those of the source. The call rests on the fitted dose curve; in most records, active means well fitted cell-killing curve with a large enough effect in the repeat runs; inconclusive means weak or mixed curves; inactive means no such curve, though single readings can be large or run the other way.
On the % scale 0 is the no-effect control and ±100 the full control effect.

The assay can be described thus: qHTS assay to identify small molecule antagonists of the androgen receptor (AR) signaling pathway - cell viability counter screen (AID 743033; further: nearly all actives have a fitted effect of over 45% in size). The settings on record: AR-bla HEK293 viability, CellTiter-Glo luminescence, 16 h; series mostly up to 58.5 µM. From the text:
National Center for Advancing Translational Sciences [NCATS]
NIH Chemical Genomics Center [NCGC]
U.S. Environmental Protection Agency [EPA]
National Institutes of Environmental Health Sciences [NIEHS]
National Toxicology Program [NTP]
U.S. Food and Drug Administration [FDA]
Androgen receptor (AR), a nuclear hormone receptor, plays a critical role in AR-dependent prostate cancer and other androgen related diseases. Endocrine disrupting chemicals (EDCs) and their interactions with steroid hormone receptors like AR may cause disruption of normal endocrine function as well as interfere with metabolic homeostasis, reproduction, developmental and behavioral functions. To identify the compounds that inhibit AR signaling, GeneBLAzer AR-UAS-bla-GripTite cell line (Invitrogen, Carlsbad, CA, USA) containing a beta-lactamase reporter gene under control of an Upstream Activator Sequence (UAS) stably integrated into HEK293 cells was used to screen the Tox21 10K compound library. The cytotoxicity of the Tox21 compound library against the AR-bla cell line was tested in parallel by measuring the cell viability using CellTiter-Glo assay in the same wells.
Tox21 Assay Protocol Summary:
AR-bla cells were dispensed at 2,000 cells/5 uL of assay medium per well into black wall/clear-bottom 1536-well plates using a Multidrop Combi (ThermoFisher Scientific, Waltham, MA) dispenser. After the assay plates were incubated at a 37C and 5% CO2 for 4 hr, 23 nL of compounds dissolved in DMSO, positive controls or DMSO only was transferred to the assay plate by a Pintool station (Kalypsys, San Diego, CA), followed by addition of 1 uL of agonist (R1881) in culture medium using a Bioraptr Flying Reagent Dispenser (FRD) workstation (Beckman Coulter, Indianapolis, IN, USA). The plates were incubated at a 37C and 5% CO2 for 16 h. After 1 uL of LiveBLAzerTM B/G FRET substrate was added using a Bioraptr FRD, the plates were incubated at room temperature for 2 h and fluorescence intensity was measured by an Envision plate reader (PerkinElmer, Shelton, CT). For cell viability readout that measures cytotoxicity, 4 ul/well of CellTiter-Glo reagent was added into the assay plates using a Bioraptr FRD. After 30 min incubation at room temperature, the luminescence intensity in the plates was measured using a ViewLux (PerkinElmer) plate reader.
For orientation: In qHTS, concentration-response curves come from the screen itself.
As to `[O-][N+](=Nc1ccccc1)c1ccccc1`, the result was inactive.

With `COCCOC(=O)CC#N`, the molecule was called inactive.

With `Cc1onc(-c2ccccc2)c1-c1ccc(S(N)(=O)=O)cc1`, the outcome was inactive.

Regarding `COc1cc(C)cc(O)c1`, the molecule was classed as inactive.

On to `Cn1cnc2c(=O)[nH]c(N)nc21`, for which the call was inactive.

For `CN(C)CCn1nnnc1SCC1=C(C(=O)O)N2C(=O)[C@@H](NC(=O)Cc3csc(N)n3)[C@H]2SC1`, the molecule was classed as inactive.

Regarding `CC(C)[C@H](N)C(=O)OCCOCn1cnc2c(=O)[nH]c(N)nc21`, the call was inactive.

Regarding `NC(N)=NS(=O)(=O)c1ccc(N)cc1`, the molecule was called inactive.

With `CC(C)c1ccc2oc3nc(N)c(C(=O)O)cc3c(=O)c2c1`, the molecule was called inactive.

For `COc1cccc(Br)c1`, the outcome was inactive.

Consider `O=C1OC(=O)c2cc([N+](=O)[O-])ccc21`, for which the molecule was classed as inactive.

Consider `CC(C)(C)CC(C)(C)N`, for which the molecule was classed as inactive.

Consider `C#CC(C)(O)CC(C)C` (stereo not given), for which the outcome was inactive.

Consider `COC(=O)c1ccc(C(=O)OC)c(C(=O)OC)c1`, for which the call was inactive.

`CC(=O)N[C@@H](CCC(N)=O)C(=O)O`: the result was inactive.

`Oc1cc(O)c2c(c1)O[C@H](c1ccc(O)c(O)c1)[C@H](O)C2`: the molecule was classed as inactive.

As for `COc1cc(CCC(C)=O)ccc1O`, the result was inactive.

`CCCCCC[C@@H](CCC)C(=O)O`: the result was inactive.

In the case of `Nc1cc(N)cc(C(=O)O)c1`, the outcome was inactive.

On to `CC(C)N1C(=O)c2ccccc2C1=O`, for which the outcome was inactive.

With `Cc1nc(-c2ccc(OCC(C)C)c(C#N)c2)sc1C(=O)O`, the call was inactive.

In the case of `CC(C)CCCCCCN`, the molecule was classed as inactive.

As to `COc1cc(O)cc(O)c1`, the call was inactive.

`CCCC(C)CO` (stereo not given): the molecule was called inactive.

With `C=C(C)C(=O)NCCC[N+](C)(C)C`, the result was inactive.

In the case of `CC(C)COC(=O)c1ccccc1O`, the molecule was classed as inactive.

As to `N[C@@H](CS)C(=O)O`, the call was inactive.

Take `Nc1nc(F)nc2c1ncn2[C@@H]1O[C@H](CO)[C@@H](O)[C@@H]1O`: the molecule was called inactive.

As to `OCCCCCCO`, the molecule was called inactive.

As for `C=C[Si](OC)(OC)OC`, the molecule was classed as inactive.

Turning to `FC(F)(F)C(F)(F)C(F)(F)C(F)(F)C(F)(F)C(F)(F)C(F)(F)C(F)(F)C(F)(F)C(F)(F)F`, the activity change, negative = cytotoxicity was 0.133% [at 7.04 µM].

Take `NCC[C@H](O)C(=O)N[C@@H]1C[C@H](N)[C@@H](O[C@H]2O[C@H](CN)[C@@H](O)[C@H](O)[C@H]2O)[C@H](O)[C@H]1O[C@H]1O[C@H](CO)[C@@H](O)[C@H](N)[C@H]1O`: the result was inactive.

Consider `CCN(CC)S(=O)(=O)c1ccc(C(=O)O)cc1`, for which the molecule was called inactive.

Turning to `CCCCCCCCCCCCCCCCCCOCC(O)CO` (stereo not given), the result was inactive.

With `CCCCOCC(C)OCC(C)O` (stereo not given), the result was inactive.

Turning to `CCCC(C)C(=O)O` (stereo not given), the molecule was classed as inactive.

For `Cc1ccccc1Br`, the molecule was called inactive.

Consider `c1ccc(SCCSc2ccccc2)cc1`, for which the result was inactive.

With `N#CCc1ccccc1[N+](=O)[O-]`, the molecule was called inactive.

For the molecule `C=CCSCC1Nc2cc(Cl)c(S(N)(=O)=O)cc2S(=O)(=O)N1` (stereo not given), the result was inactive.
